The campaign covered roughly 230,000 compounds. About 1,500 (0.65%) were called active. Not shown: some 3% with an inconclusive outcome. What follows is part of a selection rich in actives, with near analogues and random picks from the rest. A number with no mark means an inactive call. The call rests on the fitted dose curve; in most records, active means well fitted inhibition curve with a large enough effect; inconclusive means small, poorly fitted or top-dose-only effect; inactive means no such curve, though single readings can be large or run the other way.
Each molecule was assayed against Lethal(3)malignant brain tumor-like protein 1 (Homo sapiens) (UniProt Q9Y468) (assay: qHTS Assay for the Inhibitors of L3MBTL1). Details: AlphaScreen L3MBTL1–H3K9me1 peptide binding; series mostly up to 57.1 µM; activity, negative = inhibition: at the top concentration.
Lethal(3)malignant brain tumor-like protein 1 (Homo sapiens), sequence (Q9Y468 whole entry, looked up): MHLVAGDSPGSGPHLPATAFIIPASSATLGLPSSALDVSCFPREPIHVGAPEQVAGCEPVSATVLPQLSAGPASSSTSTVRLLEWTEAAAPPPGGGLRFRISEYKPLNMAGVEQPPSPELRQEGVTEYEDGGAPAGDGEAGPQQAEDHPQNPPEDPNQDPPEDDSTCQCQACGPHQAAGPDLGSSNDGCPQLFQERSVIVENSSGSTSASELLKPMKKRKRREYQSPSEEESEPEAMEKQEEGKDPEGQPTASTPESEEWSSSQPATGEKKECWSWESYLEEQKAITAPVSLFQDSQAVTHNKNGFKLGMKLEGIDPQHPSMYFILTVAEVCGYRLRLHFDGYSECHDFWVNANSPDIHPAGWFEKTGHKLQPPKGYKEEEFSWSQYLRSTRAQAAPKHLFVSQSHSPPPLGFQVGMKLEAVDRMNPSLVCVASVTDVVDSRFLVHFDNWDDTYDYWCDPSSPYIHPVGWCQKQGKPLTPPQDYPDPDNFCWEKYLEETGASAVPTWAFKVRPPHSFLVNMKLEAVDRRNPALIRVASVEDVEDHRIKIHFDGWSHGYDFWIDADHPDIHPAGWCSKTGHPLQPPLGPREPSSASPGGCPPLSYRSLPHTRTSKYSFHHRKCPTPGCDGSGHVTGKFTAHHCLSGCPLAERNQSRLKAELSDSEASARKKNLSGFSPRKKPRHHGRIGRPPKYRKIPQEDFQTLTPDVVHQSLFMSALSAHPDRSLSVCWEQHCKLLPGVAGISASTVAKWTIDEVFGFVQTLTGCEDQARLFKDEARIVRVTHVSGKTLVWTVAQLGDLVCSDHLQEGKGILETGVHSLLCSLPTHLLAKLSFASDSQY
Summary of the method: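 L3MBTL1 50 nM + b-AHA-H3(1-15)K9me1 75 nM, 30 min RT; compound added, 30 min RT; streptavidin donor/Ni-chelate acceptor beads 10 ug/mL each final, 30 min RT dark; AlphaScreen read.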
Further: nearly all actives have a fitted effect of over 60% in size.
On the % scale 0 is the no-effect control and ±100 the full control effect; potency means the concentration at half of the fitted maximal effect.

Row | Compound | activity, negative = inhibition | Potency
1 | O=c1[nH]c(N2CCOCC2)nc2ccccc12 | 6.39% | 
2 | COc1ccc(Cc2nnc(N/N=C/c3ccccc3O)[nH]c2=O)cc1OC |  | 8.91 µM (active)
3 | CC1(c2ccccc2)NC(=O)N(CC(=O)N2CC(=O)Nc3ccccc32)C1=O (centres undefined) | -2.19% | 
4 | CCNC(=O)N(CC)C[C@H]1N[C@@](CC)(C(=O)OC)[C@H]2C(=O)N(Cc3ccccc3)C(=O)[C@@H]12 | 4.58% | 
5 | COCCNC(=O)Nc1ccc2nc(-c3ccco3)c(-c3ccco3)nc2c1 |  | 2.82 µM (active)
6 | O=c1ccc2c(-c3ccccc3S(=O)(=O)O)c3ccc(O)c(O)c3oc-2c1O |  | 0.251 µM (active)
7 | Cn1ccc(=Nc2ccc(NC(=O)c3ccc(N=c4ccn(C)c5ccc([N+](=O)[O-])cc45)cc3)cc2)cc1 |  | 25.1 µM (active)
8 | CCCCOC(=O)Nc1nnc(CC(=O)NCc2ccccc2)s1 | 4.96% | 
9 | CC(C)c1ccc(Nc2ncccc2C#N)cc1 | 20.4% | 
10 | CC(=O)N(O)CCCCCNC(=O)CCC(=O)N(O)CCCCCNC(=O)CCC(=O)N(O)CCCCCNC(=O)CCC(=O)O | 19.9% | 
11 | CCCc1nc2c(c(=O)c3ccccc3n2C)c(=O)n1-c1cc(C)cc(C)c1 | 1.93% | 
12 | O=C(COC(=O)COc1cc(Cl)c(Cl)cc1Cl)NC1CC1 | -1.35% | 
13 | Cc1ccccc1NC(=S)NC(=O)Cc1ccc(Cl)cc1 | 0.475% | 
14 | Cc1cccc(N=C2SC(C)CN2C(=O)CN2C(=O)NC3(CCCC3)C2=O)c1 (centres undefined) | -0.37% | 
15 | CCOCCOC(=O)C1=C(C)NC(=O)NC1c1ccc2c(c1)OCO2 (centres undefined) | 2.78% | 
16 | O=C(COC(=O)c1ccc(O)cc1)Nc1nccs1 | -4.2% | 
17 | CCCCN1C(=O)C(C)=C(C)C1OCCc1ccc(OC)c(OC)c1 (centres undefined) | 0.955% [at 2.29 µM] | 
18 | CSC1=N/C(=C\C=C\c2cccs2)C(=O)S1 |  | 20 µM (active)
19 | COc1ccc(OCCCC(=O)Nc2cccc(S(=O)(=O)N3CCCCCC3)c2)cc1 | -10.2% | 
20 | N#CCN(C(=O)COC(=O)C1CC2CCCC(C1)C2=O)c1ccccc1 (centres undefined) | 28.5% | 
21 | O=S(=O)(c1ccccc1)N1CCC(c2ccccc2)CC1 | 17.6% | 
22 | Cc1cc(C)c2nc(-c3ccco3)cc(C(=O)O)c2c1 |  | 3.16 µM (active)
23 | COCCCn1c2nc3ccccc3nc2c2c(=O)n(Cc3ccc(Cl)cc3)c(C)nc21 | -4.25% | 
24 | COc1ccc(S(=O)(=O)N2CCCCC2)cc1NC(=O)COc1ccccc1 | 3.21% | 
25 | CCCn1c(C)cc(/C=C(\C#N)C(=O)OCC(=O)N(C)c2c(N)n(Cc3ccccc3)c(=O)[nH]c2=O)c1C | -5.67% | 
26 | CCc1nnc(NC(=O)Cc2cccs2)s1 | 1.52% | 
27 | CCOc1ccc(C(=O)Nc2ccncc2)cc1 | 5.87% | 

Row | Compound | activity, negative = inhibition | Potency
28 | O=C(COc1coc(CN2CCN(c3ccccc3)CC2)cc1=O)N1CCc2ccccc21 | -1.38% | 
29 | Cc1nc2ccccc2c(=O)n1Cc1ccc([N+](=O)[O-])cc1 | -2.52% | 
30 | C1=C(N2CCOCC2)/C(=C/c2nc3ccccc3[nH]2)CC1 |  | 25.1 µM (active)
31 | Cc1csc(SCC(=O)N(c2ccccc2)C(C)C)n1 | 5.12% | 
32 | COc1cc(OC)cc(C(=O)OCC(=O)Nc2ccc(F)cc2F)c1 | 1.96% | 
33 | CC[C@]12c3[nH]c4ccc(OC)cc4c3CCN1C(=O)C(CC(=O)NCCN1CCOCC1)C[C@@H]2C(=O)N1CCN(C(=O)C2CC2)CC1 (some centres undefined) | -0.659% | 
34 | CC(C)(C)c1cc(C(=O)N/N=C/c2ccc([N+](=O)[O-])s2)n[nH]1 | 8.1% | 
35 | Cc1nc2ccccc2nc1N/N=C/c1ccc(O)cc1O |  | 14.1 µM (active)
36 | O=C(CCC1CCCCC1)Nc1cc(C(F)(F)F)ccc1N1CCOCC1 | 16.3% | 
37 | COc1cc2c(-c3ccc4c(c3)OCO4)c(-c3ccsc3)oc(=O)c2cc1OC | -2.19% | 
38 | Cn1c2ccccc2c(=O)c2c(=O)n(Cc3ccco3)c(COc3ccccc3)nc21 |  | 12.6 µM (active)
39 | CCC(CO)Oc1cc(NC(=O)c2cccc3ccccc23)c2ncn(C(C)C)c2c1 (centres undefined) | -4.07% | 
40 | Cc1ccc(/C([O-])=C(/C(=S)NCc2ccco2)[n+]2ccccc2)cc1[N+](=O)[O-] |  | 10 µM (active)
41 | CC(C)(C)NS(=O)(=O)NC(=O)C1=C(N2CCCC2)COC1=O | 1.12% | 
42 | COC(=O)[C@]1(C)CCC[C@@]2(C)C3CC[C@]4(OC(C)=O)C[C@@]3(CCC21)CC4=NO (some centres undefined) | -4.36% | 
43 | Cc1ccc(NC(=O)CCNC(=O)c2ccc([N+](=O)[O-])cc2)cc1S(=O)(=O)N1CCOCC1 | 10.5% | 
44 | COc1ccc(CCNC(=S)N2CCN(S(=O)(=O)c3ccc(F)cc3)CC2)cc1 | -0.143% | 
45 | Cc1ccc(C2(C)NC(=O)N(CC(=O)N3CC(=O)Nc4ccccc43)C2=O)cc1 (centres undefined) | 7.53% | 
46 | Cn1cccc1/C=C1\SC(=O)N(CC(=O)Nc2ccc(F)cc2)C1=O | 8.81% | 
47 | CCN(CC)C(CNC(=O)CSc1nnnn1-c1cccc(F)c1)c1ccco1 (centres undefined) | -4.2% | 
48 | Clc1ccccc1CSc1nnc(-c2ccco2)c(-c2ccco2)n1 |  | 8.91 µM (active)
49 | CC(=O)c1c(C)[nH]c(C(=O)COc2ccc3c(C)cc(=O)oc3c2)c1C | -3.35% | 
50 | COc1ccc2nc3n(c(=O)c2c1)-c1cc(C)ccc1C(=O)NC3Cc1ccc(O)cc1 (centres undefined) | -4.33% | 
51 | CCCCN(C(=O)CCNC(=O)NC12CC3CC(CC(C3)C1)C2)c1c(N)n(CCCC)c(=O)[nH]c1=O | 20.7% | 
52 | Cn1cc[n+](C)c1COc1ccc(C=O)cc1 | 3.68% | 
53 | COc1ccc(-c2nnc(SC(C)C(=O)NC3CC3)o2)cc1 (centres undefined) | -1.06% | 
54 | COc1ccc(NC(=O)Nc2cccc3cccnc23)cc1 | 2.33% | 

Row | Compound | activity, negative = inhibition | Potency
55 | Cc1ccc(S(=O)(=O)CCC(=O)OCC(=O)NCCc2ccc(S(N)(=O)=O)cc2)cc1 | 31.3% | 
56 | N#Cc1ccccc1CN1C(=O)S/C(=C/c2cccn2-c2cccc(C(=O)O)c2)C1=O |  | 22.4 µM (active)
57 | CC1(C)Cc2c(C#N)c(SCc3nc4ccccc4[nH]3)nc(N3CCOCC3)c2CO1 | 2.75% | 
58 | CC(=O)c1c(C)n(-c2ccc(C)cc2)c2ccc(O)cc12 | 0.558% | 
59 | O=C(COC(=O)CSc1ccccc1)Nc1ccc(F)cc1F | 5.2% | 
60 | COc1cc(C=NNC(=O)c2cccnc2)ccc1OC(=O)c1ccccc1F | 7.91% | 
61 | O=[N+]([O-])c1cccc(/C([O-])=C(/C(=S)Nc2ccccc2F)[n+]2ccccc2)c1 | -10.3% | 
62 | CC(OC(=O)c1ccc([N+](=O)[O-])cc1)C(=O)NCC1CCCCC1 (centres undefined) | 32.7% | 
63 | Cc1cc([N+](=O)[O-])ccc1NC(=O)c1ccc(NC(=O)C(C)C)cc1 | -0.242% [at 11.4 µM] | 
64 | COc1ccc(C(=O)CSc2nnc(COc3ccccc3)n2Cc2ccco2)cc1 | -15.6% | 
65 | O=C(O)c1cccc(N2C(=O)Nc3ccccc3N2O)c1 | 11.3% | 
66 | Cc1ccsc1C(=O)N/N=C/c1ccc([N+](=O)[O-])cc1 | -0.894% | 
67 | COC(=O)c1ccc(CNC(=O)c2ccc(S(=O)(=O)N3CCCCCC3)cc2)cc1 | -4.44% | 
68 | CCOc1cc(/C=N/O)cc(Br)c1OC | -1.13% | 
69 | Cc1cc(C(=O)COc2ccccc2Cl)c(C)n1C1CC1 | -9.04% | 
70 | CC(OC(=O)CNC(=O)c1ccc(Cl)c([N+](=O)[O-])c1)C(=O)NCc1ccco1 (centres undefined) | -1.26% | 
71 | COc1ccccc1C(CNC(=O)c1cccc(S(=O)(=O)Nc2ccc(F)cc2)c1)N(C)C (centres undefined) | -4.55% | 
72 | CCOc1cccc(NC(=O)CC#N)c1 | -26.1% [at 11.4 µM] | 
73 | CCOC(=O)[C@@H]1[C@H]2COc3cc(OC)ccc3[C@@H]2N2C(=O)N(c3cccc(C)c3)C(=O)[C@@]12C | 4.3% | 
74 | C=CCOc1c(Br)cc(/C=N\n2nnnc2N)cc1OC | 0.799% | 
75 | Cc1cc(=O)[nH]c(Nc2cccc(Br)c2)n1 | 2.09% | 
76 | CN(C(=O)CSc1nnc(-c2ccc(C(C)(C)C)cc2)n1C)C1CCS(=O)(=O)C1 (centres undefined) | -6.6% | 
77 | CC(NC(=O)c1ccccc1C(=O)O)c1ccc(-n2ccnc2)cc1 (centres undefined) | -1.91% | 
78 | CCOC(=O)N1CCN(C(=O)C(C)NC(=O)c2ccco2)CC1 (centres undefined) | 4.15% | 
79 | Oc1c(C(c2ccccn2)N2CCOCC2)ccc2cccnc12 (centres undefined) |  | 8.91 µM (active)

Reference: PubChem BioAssay AID485360 (National Center for Advancing Translational Sciences (NCATS), 2010)
